# According to PubChem BioAssay AID463173 (ICCB-Longwood Screening Facility, Harvard Medical School, 2010):
# In all, about 52,000 compounds went through this assay and about 4,300 (8.3%) were called active. Rule as the data show it: active = survival mostly below about 52% (no sharp cut-off); inactive = mostly above about 56%. For the sample, actives were picked, then their nearest neighbours and some compounds at random.
# Tested on: DeltatarO mutant
# Test: S. aureus survival, RN4220 and DeltatarO strains – OD600, teichoic acid synthesis inhibitors, primary screen (AID 463173)
# Conditions: S. aureus RN4220 wild type/DeltatarO growth, OD600, 18 h, hits give low values, screened at 18.75 µg/mL (by protocol)
row,SMILES,survival
1,CN(C(=O)c1cc2c(Cl)nc3ccccc3c2s1)c1cccc(C(F)(F)F)c1,72% (inactive)
2,COC(=O)NCc1c(C)nn(-c2ccccc2)c1-n1cccc1,96% (inactive)
3,CCOc1ccc(CC(=O)NCc2ccc3c(c2)CCN3C(=O)c2ccccc2)cc1OCC,72% (inactive)
4,CCn1c(NN)nc2sc3c(c2c1=O)CC(C)(C)OC3,104% (inactive)
5,Cc1cc(NC(=O)CCNS(=O)(=O)c2cccc3nsnc23)ccc1Br,102% (inactive)
6,COc1ccc(C2=C(N3CCN(c4cc(C)ccc4C)CC3)c3ccccc3C2=O)cc1,28% (active)
7,COC(=O)c1ccc(C2c3c(-c4ccc(Br)cc4)n[nH]c3C(=O)N2c2ccc(Cl)cc2)cc1 (centres undefined),93% (inactive)
8,CCc1ccc(OCC(=O)Nc2ccc(S(=O)(=O)Nc3onc(C)c3C)cc2)cc1,73% (inactive)
9,COc1cccc(NC(=O)C2CCCN2S(=O)(=O)c2ccc3nc(-c4ccccc4)[nH]c3c2)c1 (centres undefined),44% (active)
10,N#C/C(=C/c1ccc(-c2cc(C(=O)O)ccc2Cl)o1)C(=O)NCCc1c[nH]c2ccccc12,12% (active)
11,CCOC(=O)c1cc(-c2ccccc2)n(-c2cccc(C(=O)Nc3cccc(C(C)=O)c3)c2)c1C,89% (inactive)
12,COC(=O)C1=C(C)NC(=O)CC1c1ccccc1 (centres undefined),105% (inactive)
13,COc1cccc2sc(NC(=O)CS(=O)(=O)c3ccc(C)cc3)nc12,101% (inactive)
14,O=C(NCCCN1CCN(c2ccccc2F)CC1)c1nnc(Cc2ccc(Cl)cc2Cl)o1,80% (inactive)
15,Cc1ccc2c(c1)-c1ncc(C(=O)c3cc(Br)ccc3O)cc1CO2,62% (inactive)
16,N#C/C(=C\c1ccc[nH]1)C(=O)N1CCc2ccccc2C1,72% (inactive)
17,O=C(Nc1ccc(-c2nc3cc(NC(=O)c4ccccc4Cl)ccc3o2)cc1)c1ccccc1Cl,83% (inactive)
18,O=C(c1ccc2c(c1)OCCO2)C1CCCCC1,83% (inactive)
19,CCn1c(=O)c2cc(C(=O)N(C)c3cc(C)ccc3C)sc2c2ccccc21,105% (inactive)
20,Cc1ccc(NC(=O)C2CCN(c3nc4ccccc4nc3C(F)(F)F)CC2)cc1C,91% (inactive)
21,CCOc1ccccc1CNC(=O)C1CCN(C(=O)N2CC(CC)Oc3ccc(C)cc32)CC1 (centres undefined),71% (inactive)
22,Cc1ccc(NC(=O)Cn2c(=O)n(-c3ccc(CC(=O)NCC4CCCO4)cc3)c(=O)c3ccccc32)cc1 (centres undefined),95% (inactive)
23,CCCOC(=O)c1ccc(Nc2c(C(=O)OCC)cnc3c(C)cc(Cl)cc23)cc1,11% (active)
24,Cc1nn(CCC(=O)NCc2ccc(Cl)cc2)c(=O)c2nn(-c3ccccc3)c(C)c12,0% (active)

row,SMILES,survival
1,CC(C(=O)NCc1ccccc1)N1Cc2ccccc2C1=O (centres undefined),95% (inactive)
2,O=C1Nc2c(c(=O)[nH]c(=O)n2-c2ccc(F)cc2)C1(NS(=O)(=O)c1ccc(Cl)cc1)C(F)(F)F (centres undefined),59% (inactive)
3,CCOC(=O)c1c(S(=O)(=O)N2CCC(C(=O)Nc3cccc(C)n3)CC2)c(C)n(C)c1C,94% (inactive)
4,CCOC(=O)c1c(C)[nH]c(C)c1S(=O)(=O)N1CCCC(C(=O)NCc2cccc(OC)c2)C1 (centres undefined),78% (inactive)
5,COc1ccc(Cc2nc3ccc(C(=O)NCCc4ccc(OC)c(OC)c4)cc3o2)cc1,77% (inactive)
6,Cc1ccc2nc(-c3cccc(NC(=O)c4ccc(Br)o4)c3)oc2c1,15% (active)
7,COc1ccccc1NC(=O)CSc1nnc(-c2nonc2NC(C)=O)n1-c1ccccc1,63% (inactive)
8,COc1ccc(NC(=O)c2ccco2)cc1NC(=O)COc1ccc(C)c(C)c1,49% (inactive)
9,CCOc1ccccc1NC(=O)CN(c1cc(C)cc(C)c1)S(=O)(=O)c1c(C)nn(C)c1C,89% (inactive)
10,Nc1no[n+]([O-])c1C(=O)NCCO,65% (inactive)
11,CC(C)(C)OC(=O)N1CCC(c2c(C(=O)NCCN3CCC(Cc4ccccc4)CC3)cnn2-c2ccc(F)cc2)CC1,47% (active)
12,CCOC(=O)c1noc2ncnc(N3CCC(C)CC3)c12,75% (inactive)
13,COc1ccc(OC)c(-c2cc(C(=O)NC(C)c3ccccc3)no2)c1 (centres undefined),-14% (active)
14,CCNC(=O)C1CCN(c2nc3ccccc3nc2C(F)(F)F)CC1,144% (inactive)
15,CC(C)n1c(=O)c2oc3ccccc3c2n(CC(=O)Nc2ccccc2Cl)c1=O,60% (inactive)
16,O=CN1CCN(S(=O)(=O)c2ccc(S(=O)(=O)NC3CC3)cc2)CC1,72% (inactive)
17,CCc1nc2cccnc2n1-c1ccc(CC(=O)Nc2ccc(C)cc2)cc1,78% (inactive)
18,CC(C)COc1ccc(C(=O)Nc2scc(-c3ccc(Br)cc3)c2C(=O)OC(C)C)cc1,53% (inactive)
19,COc1ccc(-c2cc(C(=O)OCC(=O)c3ccc(C)cc3)c3cccc(Cl)c3n2)cc1,65% (inactive)
20,CCN1C(=O)c2ccccc2Sc2ccc(NC(=O)c3ccc(C#N)cc3)cc21,102% (inactive)
21,CCOc1ccc(CNCc2c(C(=O)O)n(Cc3ccc(OC)cc3)c3ccccc23)cc1,82% (inactive)
22,Cc1cc(C)cc(-n2c(C)cc(C(=O)C(=O)Nc3ccccc3F)c2C)c1,99% (inactive)
23,Cc1ccc(Nc2c3c(nc4nncn24)CCC3)cc1C,55% (inactive)
24,O=C(NC1CCCC1)C(c1ccccc1)N(CC1CCCO1)C(=O)Cn1nnc2ccccc21 (centres undefined),89% (inactive)

row,SMILES,survival
1,Cc1nn(-c2ccccc2)c2sc(C(=O)Nc3ccccc3Br)cc12,9% (active)
2,COC(=O)c1cccc2c1NC(c1cccnc1)C1CC=CC21 (centres undefined),101% (inactive)
3,CCn1c(SCC(=O)c2ccc(C)cc2)nnc1C1CC1,66% (inactive)
4,CC(C)c1nn2c(=O)cc(COC(=O)c3ccccc3NC(=O)C3CCCCC3)nc2s1,90% (inactive)
5,CCOC(=O)c1ccc(NC(=O)CC2C(=O)N(c3ccc(F)cc3)C(=O)N2Cc2cccnc2)cc1 (centres undefined),95% (inactive)
6,Nc1nnc(CCN2C(=O)CSC2=O)s1,95% (inactive)
7,CCOc1ccc(S(=O)(=O)Nc2nc3ccccc3nc2Nc2ccc(OC)cc2)cc1,68% (inactive)
8,CCN1CCc2c(sc(NC(=O)CSc3ccccc3)c2-c2nc3ccccc3s2)C1,-5% (active)
9,Cc1ccc(CNC(=O)C(=O)NCC(c2cccnc2)N2CCN(c3ccc(F)cc3)CC2)cc1 (centres undefined),73% (inactive)
10,Cc1ccc(CNC(=O)CCCCCn2c(=O)c3sccc3n(CC(=O)N3CCCCC3C)c2=O)cc1 (centres undefined),48% (active)
11,CSc1ccc(CCNC(=O)c2ccc3c(c2)nc2n3CCC(C)C2)cc1 (centres undefined),83% (inactive)
12,CCOC(=O)C1CCCN(S(=O)(=O)c2cc(Br)cc3c2N(C(C)=O)CC3)C1 (centres undefined),72% (inactive)
13,COc1ccc(CCNC(=O)c2c(O)nc3ccccn3c2=O)cc1OC,54% (inactive)
14,O=C(CSc1nnc(-c2ccccc2)o1)Nc1ccccc1,82% (inactive)
15,CN1CCN(C(c2ccccc2)c2sc3nc(-c4ccco4)nn3c2O)CC1 (centres undefined),75% (inactive)
16,COc1cc(NC(=O)N2CCC3(CC2)Nc2cc(F)ccc2-n2cccc23)cc(OC)c1OC,105% (inactive)
17,O=C1CN(C(=O)COc2ccc(Cl)cc2Cl)C(c2ccc(F)cc2)c2cc(F)ccc2N1 (centres undefined),47% (active)
18,CCc1ccc(OCC(=O)Nc2cc(-c3nc4cc(C)ccc4o3)ccc2C)cc1,65% (inactive)
19,COc1ccc(CNC(=O)CSc2n[nH]c(-c3ccc(OC)cc3)n2)cc1,-5% (active)
20,COc1ccc(-n2nc(C(=O)NCCc3ccc(OC)c(OC)c3)c3c4ccccc4n(C)c3c2=O)cc1,89% (inactive)
21,COCCNC(=O)c1cc2ccccc2o1,104% (inactive)
22,NC(=O)CN1C(=O)C2(SCC(=O)N2c2cccc(F)c2)c2ccccc21 (centres undefined),78% (inactive)
23,Cn1cc(CN(C(=O)Nc2ccc(Cl)c(Cl)c2)C2CCCCC2)c2ccccc21,51% (inactive)
24,CCc1cccc(C)c1NC(=O)Cn1nc(C)n2cccc2c1=O,92% (inactive)

row,SMILES,survival
1,COc1ccc2c(c1)sc1ncc(C(=O)NCc3ccccc3F)c(=O)n12,101% (inactive)
2,Cc1cccc(C(=O)NCCc2nc3ccccc3n2Cc2ccc(Cl)cc2)c1,79% (inactive)
3,COc1cccc(OCc2nc3ccccc3n2C)c1,57% (inactive)
4,CCNC(=O)c1cnc2sc(N3CCC(C)CC3)nn2c1=O,74% (inactive)
5,CCc1ccccc1NC(=O)COCc1cc(-c2ccco2)on1,55% (inactive)
6,CC(C)NC(=O)CSc1nc2ccccc2nc1N1CCCCC1,-26% (active)
7,CCn1ccc2cc(S(=O)(=O)N3CCCN(C(=O)Nc4cccc(Cl)c4)CC3)ccc21,83% (inactive)
8,CC(=O)Nc1ccc(C2=CSC3=NCCN23)cc1,82% (inactive)
9,COC(=O)c1ccc(Cl)cc1NC(=O)N(Cc1ccc(OC)cc1)C1CCN(C(C)=O)CC1,-5% (active)
10,CCN(CC)c1cc(C)c2cc(NC(=O)c3cccc(OC)c3OC)ccc2n1,95% (inactive)
11,Cc1oc(-c2ccc(C(=O)NCCCOC(C)C)cc2)nc1CS(=O)(=O)c1ccccc1,-4% (active)
12,CCN1CCN(c2ccc(NS(=O)(=O)c3c(C)nc4sccn4c3=O)cc2Cl)CC1,108% (inactive)
13,N#C/C(=C\c1cn(CC(=O)N2CCCC2)c2ccccc12)C(=O)NCc1ccc2c(c1)OCO2,66% (inactive)
14,CCSc1nc(-c2cccc(Cl)c2)nc2c1Cc1c(CO)cnc(C)c1O2,116% (inactive)
15,COc1ccc(S(=O)(=O)NC2(C(F)(F)F)NC(=O)N(CCc3ccccc3)C2=O)cc1 (centres undefined),99% (inactive)
16,CCOC(=O)c1c(NC(=O)c2cc(-c3cccc(OC)c3)on2)sc2c1CCCC2,46% (active)
17,COc1ccccc1CNC(=O)CN1C(=O)CCCc2ccccc21,94% (inactive)
18,COc1ccc(CCNC(=O)c2cc(-c3ccccc3)nc3ccccc23)cc1OC,58% (inactive)
19,O=C(COc1ccccc1F)Nc1ccc(Cl)c(-c2nc3ccccc3[nH]2)c1,33% (active)
20,Cc1cc(C)c2oc(-c3cccc(NC(=O)c4ccc(-c5cccc([N+](=O)[O-])c5)o4)c3)nc2c1,75% (inactive)
21,CCc1c(-c2ccccc2)nc2ccccc2c1C(=O)NCCc1ccccc1,70% (inactive)
22,CC(C)(C)c1ccc(CN(Cc2ccco2)c2cnc(S(C)(=O)=O)nc2C(=O)Nc2ccc(F)cc2)cc1,102% (inactive)
